# This is one part of a sample in which the strongest signals are shown more often than they occur.
# Assays:
# Experiment in all cases: glycan array binding signal (z-score within array); higher = stronger binding
# Details in all cases: glycan notation: IUPAC condensed, linker removed
# [1] = target: Glc(a1-6)Glc(a1-6)Glc(a1-6)Glc
# Summary of the method: (§1)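 The binding signal is a Z-score computed within each array. Data were drawn from 3228 arrays in the Consortium for Functional Glycomics database, restricted to those with a known protein sequence. Scores were averaged over arrays of the same protein sequence at different concentrations or buffers, and over linkers, and negative values can be taken as non-binding.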
# [2] = target: Glc(b1-4)Glc(b1-4)Glc(b1-4)Glc(b1-4)Glc(b1-4)Glc(b1-4)Glc(b1-4)Glc(b1-4)Glc
# Summary of the method: as §1
# [3] = target: Glc(b1-4)Glc(b1-4)Glc(b1-4)Glc(b1-4)Glc(b1-4)Glc(b1-4)Glc(b1-4)Glc(b1-4)Glc(b1-4)Glc
# Summary of the method: as §1
# [4] = target: Glc(b1-4)Glc(b1-4)Glc(b1-4)Glc(b1-4)Glc(b1-4)Glc(b1-4)Glc(b1-4)Glc(b1-4)Glc(b1-4)Glc(b1-4)Glc
# Summary of the method: as §1
# [5] = target: Glc(b1-4)Glc(b1-4)Glc(b1-4)Glc(b1-4)Glc(b1-4)Glc(b1-4)Glc(b1-4)Glc(b1-4)Glc(b1-4)Glc(b1-4)Glc(b1-4)Glc
# Summary of the method: as §1
# [6] = target: Glc(b1-4)Glc(b1-4)Glc(b1-4)Glc(b1-4)Glc(b1-4)Glc(b1-4)Glc(b1-4)Glc(b1-4)Glc(b1-4)Glc(b1-4)Glc(b1-4)Glc(b1-4)Glc
# Summary of the method: as §1
# GlcA(b1-3)Gal = target: GlcA(b1-3)Gal
# Summary of the method: as §1
# [7] = target: GlcA3S(b1-3)Gal(b1-4)GlcNAc(b1-2)Man
# Summary of the method: as §1
# [8] = target: GlcNAc(b1-2)Gal(b1-3)GalNAc
# Summary of the method: as §1
# [9] = target: GlcNAc(b1-2)Man(a1-3)[GlcNAc(b1-2)Man(a1-6)]Man(b1-4)GlcNAc(b1-4)GlcNAc
# Summary of the method: as §1
# [10] = target: GlcNAc(b1-3)Gal(b1-4)GlcNAc(b1-2)Man(a1-3)[GlcNAc(b1-3)Gal(b1-4)GlcNAc(b1-2)Man(a1-6)]Man(b1-4)GlcNAc(b1-4)GlcNAc
# Summary of the method: as §1
# [11] = target: GlcNAc(b1-3)Gal(b1-4)GlcNAc(b1-2)Man(a1-3)[GlcNAc(b1-3)Gal(b1-4)GlcNAc(b1-2)Man(a1-6)]Man(b1-4)GlcNAc(b1-4)[Fuc(a1-6)]GlcNAc
# Summary of the method: as §1
# [12] = target: GlcNAc(b1-3)Gal(b1-4)GlcNAc(b1-3)Gal(b1-4)GlcNAc(b1-3)Gal(b1-4)GlcNAc(b1-3)Gal(b1-4)GlcNAc(b1-2)[GlcNAc(b1-3)Gal(b1-4)GlcNAc(b1-3)Gal(b1-4)GlcNAc(b1-3)Gal(b1-4)GlcNAc(b1-3)Gal(b1-4)GlcNAc(b1-6)]Man(a1-6)[GlcNAc(b1-3)Gal(b1-4)GlcNAc(b1-3)Gal(b1-4)GlcNAc(b1-3)Gal(b1-4)GlcNAc(b1-3)Gal(b1-4)GlcNAc(b1-2)Man(a1-3)]Man(b1-4)GlcNAc(b1-4)[Fuc(a1-6)]GlcNAc
# Summary of the method: as §1
# [13] = target: GlcNAc(b1-3)Gal(b1-4)GlcNAc(b1-6)[Gal(b1-3)]GalNAc
# Summary of the method: as §1
# [14] = target: GlcNAc(b1-3)[GlcNAc(b1-6)]Gal
# Summary of the method: as §1
# [15] = target: GlcNAc(b1-3)[GlcNAc(b1-6)]Gal(b1-4)GlcNAc(b1-3)[GlcNAc(b1-6)]Gal(b1-4)GlcNAc(b1-3)Gal(b1-4)Glc
# Summary of the method: as §1
# GlcNAc(b1-4)GlcNAc = target: GlcNAc(b1-4)GlcNAc
# Summary of the method: as §1
# [16] = target: GlcNAc(b1-4)GlcNAc(b1-4)GlcNAc(b1-4)GlcNAc
# Summary of the method: as §1
# [17] = target: HexA(a1-3)GalNAc4S(b1-4)GlcA(b1-3)GalNAc4S(b1-4)GlcA(b1-3)GalNAc4S(b1-4)GlcA(b1-3)GalNAc4S(b1-4)GlcA(b1-3)GalNAc4S(b1-4)GlcA(b1-3)GalNAc4S(b1-4)GlcA(b1-3)GalNAc4S
# Summary of the method: as §1
# [18] = target: Man(a1-2)Man(a1-6)[Man(a1-3)]Man(a1-6)[Man(a1-2)Man(a1-2)Man(a1-3)]Man(b1-4)GlcNAc(b1-4)GlcNAc
# Summary of the method: as §1
# Neu5Ac(a2-3)Gal = target: Neu5Ac(a2-3)Gal
# Summary of the method: as §1
# [19] = target: Neu5Ac(a2-3)Gal(b1-3)GalNAc(b1-3)Gal(a1-4)Gal(b1-4)Glc
# Summary of the method: as §1
# [20] = target: Neu5Ac(a2-3)Gal(b1-3)GlcNAc(b1-2)Man(a1-3)[Neu5Ac(a2-3)Gal(b1-3)GlcNAc(b1-2)Man(a1-6)]Man(b1-4)GlcNAc(b1-4)GlcNAc
# Summary of the method: as §1
# [21] = target: Neu5Ac(a2-3)Gal(b1-3)[Neu5Ac(a2-3)Gal(b1-4)]GlcNAc
# Summary of the method: as §1
# [22] = target: Neu5Ac(a2-3)Gal(b1-3)[Neu5Ac(a2-6)]GalNAc
# Summary of the method: as §1
# [23] = target: Neu5Ac(a2-3)Gal(b1-4)GlcNAc(b1-2)Man(a1-3)[Neu5Ac(a2-3)Gal(b1-4)GlcNAc(b1-2)Man(a1-6)]Man(b1-4)GlcNAc(b1-4)GlcNAc
# Summary of the method: as §1
# [24] = target: Neu5Ac(a2-3)Gal(b1-4)GlcNAc(b1-2)Man(a1-3)[Neu5Ac(a2-3)Gal(b1-4)GlcNAc(b1-2)Man(a1-6)]Man(b1-4)GlcNAc(b1-4)[Fuc(a1-6)]GlcNAc
# Summary of the method: as §1
# [25] = target: Neu5Ac(a2-3)Gal(b1-4)[Fuc(a1-3)]GlcNAc6S
# Summary of the method: as §1
# [26] = target: Neu5Ac(a2-3)Gal(b1-4)[Qui(a1-3)]GlcNAc(b1-3)Gal
# Summary of the method: as §1
# [27] = target: Neu5Ac(a2-3)GalNBz(b1-4)GlcNAc
# Summary of the method: as §1
# [28] = target: Neu5Ac(a2-3)[GalNAc(b1-4)]Gal(b1-3)GalNAc(b1-4)[Neu5Ac(a2-3)]Gal(b1-4)Glc
# Summary of the method: as §1
# [29] = target: Neu5Ac(a2-3)[GalNAc(b1-4)]Gal(b1-4)GlcNAc
# Summary of the method: as §1
# [30] = target: Neu5Ac(a2-6)Gal(b1-4)GlcNAc(b1-2)Man(a1-3)[Neu5Ac(a2-6)Gal(b1-4)GlcNAc(b1-2)Man(a1-6)]Man(b1-4)GlcNAc(b1-4)[Fuc(a1-6)]GlcNAc
# Summary of the method: as §1
# [31] = target: Neu5Ac(a2-6)Gal(b1-4)GlcNAc(b1-3)[Neu5Ac(a2-6)Gal(b1-4)GlcNAc(b1-6)]Gal(b1-4)Glc
# Summary of the method: as §1
# Neu5Ac(b2-3)Gal(b1-4)Glc = target: Neu5Ac(b2-3)Gal(b1-4)Glc
# Summary of the method: as §1
# [32] = target: Neu5Ac9Ac(a2-3)Gal(b1-4)GlcNAc
# Summary of the method: as §1
# [33] = target: Neu5Ac9Ac(a2-3)Gal(b1-4)[Fuc(a1-3)]GlcNAc
# Summary of the method: as §1
# Neu5Gc(a2-6)GalNAc = target: Neu5Gc(a2-6)GalNAc
# Summary of the method: as §1
# [34] = target: Xyl(b1-4)Xyl(b1-4)Xyl(b1-4)Xyl(b1-4)Xyl(b1-4)Xyl
# Summary of the method: as §1
binder,measurement,setting,value
"PNA (Arachis hypogaea), P02872 (protein) MKPFCVFLTFFLLLAASSKKVDSAETVSFNFNSFSEGNPAINFQGDVTVLSNGNIQLTNLNKVNSVGRVLYAMPVRIWSSATGNVASFLTSFSFEMKDIKDYDPADGIIFFIAPEDTQIPAGSIGGGTLGVSDTKGAGHFVGVEFDTYSNSEYNDPPTDHVGIDVNSVDSVKTVPWNSVSGAVVKVTVIYDSSTKTLSVAVTNDNGDITTIAQVVDLKAKLPERVKFGFSASGSLGGRQIHLIRSWSFTSTLITTTRRSIDNNEKKIMNMASA",glycan array binding signal (z-score),[1],-0.136
same,glycan array binding signal (z-score),[2],0.924
same,glycan array binding signal (z-score),[3],1.4
same,glycan array binding signal (z-score),[4],2.88
same,glycan array binding signal (z-score),[5],1.98
same,glycan array binding signal (z-score),[6],2.23
same,glycan array binding signal (z-score),GlcA(b1-3)Gal,-0.167
same,glycan array binding signal (z-score),[7],-0.368
same,glycan array binding signal (z-score),[8],-0.177
same,glycan array binding signal (z-score),[9],-0.143
same,glycan array binding signal (z-score),[10],0.227
same,glycan array binding signal (z-score),[11],0.22
same,glycan array binding signal (z-score),[12],1.96
same,glycan array binding signal (z-score),[13],5.04
same,glycan array binding signal (z-score),[14],-0.195
same,glycan array binding signal (z-score),[15],2.02
same,glycan array binding signal (z-score),GlcNAc(b1-4)GlcNAc,-0.113
same,glycan array binding signal (z-score),[16],-0.195
same,glycan array binding signal (z-score),[17],-0.195
same,glycan array binding signal (z-score),[18],-0.178
same,glycan array binding signal (z-score),Neu5Ac(a2-3)Gal,-0.171
same,glycan array binding signal (z-score),[19],-0.112
same,glycan array binding signal (z-score),[20],-0.061
same,glycan array binding signal (z-score),[21],-0.21
same,glycan array binding signal (z-score),[22],-0.176
same,glycan array binding signal (z-score),[23],-0.148
same,glycan array binding signal (z-score),[24],-0.306
same,glycan array binding signal (z-score),[25],-0.225
same,glycan array binding signal (z-score),[26],-0.195
same,glycan array binding signal (z-score),[27],-0.195
same,glycan array binding signal (z-score),[28],-0.195
same,glycan array binding signal (z-score),[29],-0.138
same,glycan array binding signal (z-score),[30],-0.21
same,glycan array binding signal (z-score),[31],-0.195
same,glycan array binding signal (z-score),Neu5Ac(b2-3)Gal(b1-4)Glc,-0.195
same,glycan array binding signal (z-score),[32],-0.073
same,glycan array binding signal (z-score),[33],-0.195
same,glycan array binding signal (z-score),Neu5Gc(a2-6)GalNAc,-0.162
same,glycan array binding signal (z-score),[34],-0.195

# — the supplement of paper PMC8728848
